Drawing on ChEMBL document CHEMBL5724796, “Tm Shift (DSF) assay results for EUbOPEN Chemogenomics Library” (2024), this text covers ΔTm for 15 compounds.

Details in all cases: Compound concentration 20.0 uM
The target of assay [1] is Tyrosine-protein kinase ABL1 (Homo sapiens) (UniProt P00519).
In assay [2] the target is Bromodomain-containing protein 4 (Homo sapiens) (UniProt O60885).
Assay [3] deals with Cyclin-dependent kinase 2 (Homo sapiens) (UniProt P24941).
Assay [4] deals with Casein kinase I isoform delta (Homo sapiens) (UniProt P48730).
Chain of Casein kinase I isoform delta (Homo sapiens) (P48730 whole entry, looked up, canonical isoform): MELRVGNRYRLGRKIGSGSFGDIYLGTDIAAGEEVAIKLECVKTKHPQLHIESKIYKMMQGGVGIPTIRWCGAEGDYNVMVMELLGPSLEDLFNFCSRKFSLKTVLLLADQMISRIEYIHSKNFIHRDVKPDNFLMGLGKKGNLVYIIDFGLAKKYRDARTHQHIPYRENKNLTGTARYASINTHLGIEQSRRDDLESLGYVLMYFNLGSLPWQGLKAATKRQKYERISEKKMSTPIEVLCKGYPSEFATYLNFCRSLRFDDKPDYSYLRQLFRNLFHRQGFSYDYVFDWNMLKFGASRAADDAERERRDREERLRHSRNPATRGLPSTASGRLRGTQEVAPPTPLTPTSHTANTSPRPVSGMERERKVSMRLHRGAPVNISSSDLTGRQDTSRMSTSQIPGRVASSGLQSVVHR
Assay [5] concerns the target Glycogen synthase kinase-3 beta (Homo sapiens) (UniProt P49841).
Assay [6] deals with Mitogen-activated protein kinase 1 (Homo sapiens) (UniProt P28482).
Chain of Mitogen-activated protein kinase 1 (Homo sapiens) (P28482 whole entry): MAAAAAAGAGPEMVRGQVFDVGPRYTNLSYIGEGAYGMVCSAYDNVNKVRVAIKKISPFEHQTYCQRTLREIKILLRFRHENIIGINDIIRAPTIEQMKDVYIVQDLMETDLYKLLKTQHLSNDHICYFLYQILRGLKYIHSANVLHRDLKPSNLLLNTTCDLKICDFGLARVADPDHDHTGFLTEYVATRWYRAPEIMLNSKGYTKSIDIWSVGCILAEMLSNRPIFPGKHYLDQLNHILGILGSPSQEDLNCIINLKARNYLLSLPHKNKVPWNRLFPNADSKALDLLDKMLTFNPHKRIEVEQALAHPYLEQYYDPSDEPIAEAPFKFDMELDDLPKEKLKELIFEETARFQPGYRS
Assay [7] addresses T1, Aurora kinase A (Homo sapiens) (UniProt O14965).
T1 sequence (whole entry): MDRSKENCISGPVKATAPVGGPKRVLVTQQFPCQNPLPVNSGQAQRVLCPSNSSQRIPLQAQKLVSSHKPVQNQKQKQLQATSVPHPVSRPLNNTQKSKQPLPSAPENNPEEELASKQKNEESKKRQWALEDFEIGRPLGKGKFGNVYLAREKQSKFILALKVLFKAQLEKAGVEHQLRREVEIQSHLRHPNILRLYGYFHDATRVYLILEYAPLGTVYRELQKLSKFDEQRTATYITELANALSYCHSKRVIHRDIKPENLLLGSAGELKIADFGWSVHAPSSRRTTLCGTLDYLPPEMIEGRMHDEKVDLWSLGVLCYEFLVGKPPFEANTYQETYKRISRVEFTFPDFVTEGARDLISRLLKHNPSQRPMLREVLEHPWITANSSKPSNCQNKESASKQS

The target of assay [8] is T2, Transcription intermediary factor 1-alpha (Homo sapiens) (UniProt O15164).
T2 sequence (whole entry): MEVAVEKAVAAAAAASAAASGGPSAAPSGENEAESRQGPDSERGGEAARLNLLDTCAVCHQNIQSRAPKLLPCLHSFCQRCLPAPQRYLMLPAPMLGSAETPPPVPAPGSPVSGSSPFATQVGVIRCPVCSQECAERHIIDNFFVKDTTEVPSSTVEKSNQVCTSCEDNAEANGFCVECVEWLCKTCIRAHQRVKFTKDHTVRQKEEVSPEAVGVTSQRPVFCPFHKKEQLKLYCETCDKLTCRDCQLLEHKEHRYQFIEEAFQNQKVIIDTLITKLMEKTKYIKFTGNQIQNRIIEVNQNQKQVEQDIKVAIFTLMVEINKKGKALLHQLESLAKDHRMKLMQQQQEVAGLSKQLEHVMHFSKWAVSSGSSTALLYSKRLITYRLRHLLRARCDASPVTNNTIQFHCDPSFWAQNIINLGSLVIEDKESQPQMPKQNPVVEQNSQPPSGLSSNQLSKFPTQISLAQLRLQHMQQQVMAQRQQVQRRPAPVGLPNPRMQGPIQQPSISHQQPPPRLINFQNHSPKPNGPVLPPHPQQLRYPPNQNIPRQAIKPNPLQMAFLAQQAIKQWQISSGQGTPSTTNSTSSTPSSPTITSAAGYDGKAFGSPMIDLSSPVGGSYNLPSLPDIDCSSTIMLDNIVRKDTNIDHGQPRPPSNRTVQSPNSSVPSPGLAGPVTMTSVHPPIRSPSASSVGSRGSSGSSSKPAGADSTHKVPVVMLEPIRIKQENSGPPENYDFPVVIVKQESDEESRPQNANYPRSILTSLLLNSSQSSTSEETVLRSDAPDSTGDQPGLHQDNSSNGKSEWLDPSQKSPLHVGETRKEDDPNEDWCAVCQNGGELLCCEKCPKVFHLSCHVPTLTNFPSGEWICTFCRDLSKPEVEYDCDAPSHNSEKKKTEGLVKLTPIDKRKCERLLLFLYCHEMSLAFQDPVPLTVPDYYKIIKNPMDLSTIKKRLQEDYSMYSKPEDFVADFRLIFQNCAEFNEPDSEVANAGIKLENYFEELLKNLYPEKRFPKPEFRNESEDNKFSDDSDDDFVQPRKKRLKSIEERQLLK

Chain of Tyrosine-protein kinase ABL1 (Homo sapiens) (P00519 whole entry): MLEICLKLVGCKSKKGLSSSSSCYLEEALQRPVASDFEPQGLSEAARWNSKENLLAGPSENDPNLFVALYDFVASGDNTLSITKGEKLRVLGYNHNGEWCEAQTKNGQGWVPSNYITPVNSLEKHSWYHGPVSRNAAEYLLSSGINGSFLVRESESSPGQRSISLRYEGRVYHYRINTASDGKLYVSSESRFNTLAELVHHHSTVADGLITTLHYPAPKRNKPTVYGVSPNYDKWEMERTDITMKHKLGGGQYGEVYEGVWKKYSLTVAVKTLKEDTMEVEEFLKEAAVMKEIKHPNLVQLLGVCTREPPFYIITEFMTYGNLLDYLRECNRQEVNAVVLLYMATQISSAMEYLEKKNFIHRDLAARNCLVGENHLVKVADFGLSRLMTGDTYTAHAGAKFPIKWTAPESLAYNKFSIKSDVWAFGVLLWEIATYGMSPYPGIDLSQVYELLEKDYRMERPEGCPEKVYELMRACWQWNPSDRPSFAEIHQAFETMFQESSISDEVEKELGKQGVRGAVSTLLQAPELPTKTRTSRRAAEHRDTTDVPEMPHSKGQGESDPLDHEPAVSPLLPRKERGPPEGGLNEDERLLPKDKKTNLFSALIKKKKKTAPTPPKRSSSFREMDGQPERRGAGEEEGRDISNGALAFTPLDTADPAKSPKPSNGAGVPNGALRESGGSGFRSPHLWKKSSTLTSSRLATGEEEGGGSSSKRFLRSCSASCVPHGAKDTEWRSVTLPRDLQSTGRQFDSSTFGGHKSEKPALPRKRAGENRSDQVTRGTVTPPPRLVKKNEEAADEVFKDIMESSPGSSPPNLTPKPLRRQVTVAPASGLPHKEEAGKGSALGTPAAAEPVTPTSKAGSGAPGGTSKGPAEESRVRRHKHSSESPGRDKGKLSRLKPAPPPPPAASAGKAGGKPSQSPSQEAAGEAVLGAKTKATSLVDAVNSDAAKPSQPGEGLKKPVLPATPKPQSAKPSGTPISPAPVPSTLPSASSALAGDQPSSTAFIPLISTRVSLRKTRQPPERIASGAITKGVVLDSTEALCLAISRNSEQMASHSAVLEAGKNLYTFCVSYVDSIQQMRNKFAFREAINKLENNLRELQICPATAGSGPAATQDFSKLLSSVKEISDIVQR
Chain of Glycogen synthase kinase-3 beta (Homo sapiens) (P49841 whole entry, looked up): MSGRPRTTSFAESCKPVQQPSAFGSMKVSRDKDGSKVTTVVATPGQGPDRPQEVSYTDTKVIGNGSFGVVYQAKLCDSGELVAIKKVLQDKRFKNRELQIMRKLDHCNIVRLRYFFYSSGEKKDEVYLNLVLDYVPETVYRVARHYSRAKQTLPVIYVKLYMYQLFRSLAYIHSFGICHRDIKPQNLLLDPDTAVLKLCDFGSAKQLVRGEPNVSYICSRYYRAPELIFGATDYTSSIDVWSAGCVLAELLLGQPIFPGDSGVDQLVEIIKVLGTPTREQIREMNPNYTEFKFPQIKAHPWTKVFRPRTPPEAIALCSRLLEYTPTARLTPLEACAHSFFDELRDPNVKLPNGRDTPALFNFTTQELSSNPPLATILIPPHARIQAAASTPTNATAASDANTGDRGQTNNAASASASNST

As to `Cc1ccc(C)c(-n2sc3cc(F)ccc3c2=O)c1`, the ΔTm is -15.6 °C in assay [1]; -11.5 °C in assay [2]; -5.52 °C in assay [3]; -0.06 °C in assay [4]; 0 °C in assay [5]; -16.1 °C in assay [6]. The ΔTm is -1.97 °C in assay [7] and 0 °C in assay [8].

Take `CCc1c(-c2ccccc2)c(-c2ccccc2)nn1-c1ccccc1-c1cccc(OCC(=O)O)c1`: the ΔTm in assay [1] was -0.2 °C; in assay [2] it was -8.88 °C; in assay [3], -1.12 °C; in assay [4] it was -2.01 °C; in assay [5], 0 °C; in assay [6], -0.5 °C. The shift in melting temperature (ΔTm) in assay [7] is -3.9 °C; in assay [8], -3.28 °C.

In the case of `Cc1nc(-c2cnc(NC(C)C)n(C)c2=O)ccc1Oc1ccnc(-c2cnn(C)c2)c1`, the ΔTm in assay [1] is 13.3 °C; in assay [2], -1.75 °C; in assay [3], 0.63 °C; in assay [4], 0.37 °C; in assay [5], -0.22 °C; in assay [6], -0.25 °C. In addition, the ΔTm was 0.8 °C in assay [7] and -1.36 °C in assay [8].

Turning to `O=C(O)c1cccc(-c2ccc(-c3cn(C(=O)N4CCCCC4Cc4ccccc4)nn3)cc2)c1` (stereo not given), the ΔTm in assay [1] was -0.1 °C; in assay [2] it was -2.23 °C; in assay [3] it was -0.87 °C; in assay [4] it was -4.82 °C; in assay [5], -4.03 °C; in assay [6], 0.56 °C. The results for the ΔTm in assay [7] and in assay [8] were -3.62 °C and -0.34 °C, respectively.

For the compound `COc1ccc2c(c1)OC(C)(C)C(c1ccccc1)C2c1ccc(OCCN2CCCC2)cc1` (stereo not given), the ΔTm in assay [1] is -0.02 °C; in assay [2], -3.83 °C; in assay [3], -2.04 °C; in assay [4], -0.1 °C; in assay [5], 0 °C; in assay [6], -2.68 °C. The ΔTm in assay [7] was 0.51 °C; in assay [8], -3.44 °C.

With `Nc1ccccc1NC(=O)CCCCCC(=O)Nc1ccccc1`, the ΔTm in assay [1] is 0.27 °C; in assay [2], -2.09 °C; in assay [3] it was 0.5 °C; in assay [4], 0.04 °C; in assay [5], -0.05 °C; in assay [6], 0.2 °C. Besides, the ΔTm was -0.94 °C in assay [7] and -0.62 °C in assay [8].

Take `O=C(Nc1cc(C(F)F)ns1)Nc1cc(F)ncc1CO`: the ΔTm in assay [1] is 0.52 °C; in assay [2], -1.44 °C; in assay [3], 0.5 °C; in assay [4], -0.49 °C; in assay [5], 1.08 °C; in assay [6] it was 0.14 °C. The ΔTm is -1.82 °C in assay [7] and 0.59 °C in assay [8].

Regarding `Nc1nc2cc(CC[C@H]3C[C@@H](n4ccc5c(N)ncnc54)[C@H](O)[C@@H]3O)ccc2cc1Br`, the ΔTm in assay [1] is 2.92 °C; in assay [2] it was -1.76 °C; in assay [3], -4.38 °C; in assay [4], 4.13 °C; in assay [5], -8.32 °C; in assay [6] it was -17 °C. Also, the ΔTm was -10 °C in assay [7] and -0.53 °C in assay [8].

As to `CN(CC[C@@H](Oc1ccc(-c2ccccc2)cc1)c1ccc(F)cc1)CC(=O)O`, the ΔTm was 0.28 °C in assay [1]; -0.22 °C in assay [2]; -0.22 °C in assay [3]; 0.15 °C in assay [4]; -0.98 °C in assay [5]; 0.32 °C in assay [6]. Further, the ΔTm in assay [7] was -1.2 °C; in assay [8] it was 2.77 °C.

Regarding `CC(=O)N[C@@H](Cc1ccc(O)cc1)C(=O)N[C@H](C(=O)N[C@@H](C)C(=O)N[C@@H](CC(=O)O)C(=O)COC(=O)c1c(C)cccc1C)C(C)C`, the ΔTm in assay [1] was 0.26 °C; in assay [2], -2.81 °C; in assay [3] it was 0.14 °C; in assay [4] it was 0.17 °C; in assay [5], -0.23 °C; in assay [6], -0.06 °C. Besides, the ΔTm in assay [7] was -0.54 °C; in assay [8], -0.84 °C.

`NCCCOc1cc2ccccc2cc1C(=O)NCCOc1cc2ccccc2cc1C(=O)Nc1ccc(Cl)cc1O`: the ΔTm is 0.27 °C in assay [1]; -4.42 °C in assay [2]; -1.85 °C in assay [3]; 0.11 °C in assay [4]; -2.72 °C in assay [5]; -1.61 °C in assay [6]. In addition, the results for the ΔTm in assay [7] and in assay [8] were -3.9 °C and -0.59 °C, respectively.

As to `O=C1COc2c(cccc2[C@@H](O)CNCCN(C(=O)CCNCCc2ccc(Cl)c(Cl)c2)C2CCCCC2)N1`, the ΔTm in assay [1] is 0.38 °C; in assay [2] it was -1.19 °C; in assay [3], 0.73 °C; in assay [4], 0.16 °C; in assay [5], 0.42 °C; in assay [6] it was 0.56 °C. In addition, the ΔTm in assay [7] is -1.62 °C; in assay [8], 1.39 °C.

As to `O=C(NO)c1ccc(CN2CCCc3cc(Cl)ccc32)cc1`, the ΔTm was 0.31 °C in assay [1]; -1.3 °C in assay [2]; -0.96 °C in assay [3]; -0.07 °C in assay [4]; 0.96 °C in assay [5]; -0.12 °C in assay [6]. The ΔTm in assay [7] was -0.45 °C; in assay [8], -1.53 °C.

For the compound `CCN(c1cc(C#CCN2CCOCC2)cc(C(=O)NCc2c(C)cc(C)[nH]c2=O)c1C)[C@H]1CC[C@H](N(C)CCOC)CC1`, the ΔTm in assay [1] was 0.47 °C; in assay [2], -1.47 °C; in assay [3], 0.53 °C; in assay [4] it was 0.46 °C; in assay [5], -0.17 °C; in assay [6], 0.04 °C. In addition, the results for the ΔTm in assay [7] and in assay [8] were -0.54 °C and -0.98 °C, respectively.

On to `N#C[C@@H]1C[C@@H]2C[C@@H]2N1C(=O)[C@@H](N)C12CC3CC(CC(O)(C3)C1)C2`, for which the ΔTm is 0.22 °C in assay [1]; 0.38 °C in assay [2]; 0.24 °C in assay [3]; -0.14 °C in assay [4]; -0.19 °C in assay [5]; 0.33 °C in assay [6]. Further, the ΔTm in assay [7] is -2.27 °C; in assay [8] it was 1.46 °C.
